Measurements as given in PubChem BioAssay (NCI).
This is part of a sample that, as a whole, favours compounds with a hit. Of some 83,000 tested, about 20% had one in any assay.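 Treatment: one concentration, 48 hours, 96-well format. Scoring: percent growth, with anything below 10 considered active.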 Values without a mark were called inactive. Active and inactive are the calls of the source. *1 amine or outer side, *2 acyl side, *3 side chain or, on linkers, in order; H or OH if unused. Where a SMILES comes first, the peptide text is derived from it. [ ]: non-standard residue; d: D form. The star is where a group is joined. X5 = CCC(=O)CC1CC(C)CC(C(=O)[*:2])N1[*:1]; X4 = CCCCCCCCC(C)C(=O)*; Aib = CC(C)(N)C(=O)O; X6 = CC(CN(C)CCO)N*

Test system: MDA-MB-435 melanoma
Test: NCI-60 one-dose screen, 48 h (100 = growth as untreated, 0 = no growth, -100 = all killed)
Conditions: 10 µM unless noted
Method: Growth inhibition of the MDA-MB-435 human Melanoma tumor cell line is measured as a screen for anti-cancer activity. Cells are grown in 96 well plates and exposed to the test compound for 48 hours. Compounds are tested at a single concentration, which is 10^-5 M for most compounds. The reported endpoint is percent growth (GI% or GIPRCNT), where numbers from 0 - 100% represent growth inhibition, and numbers from -100% - 0 represent cell death. For example, a value of 40 represents 60% growth inhibition. A value of 0 means no net growth occurred over the course of the experiment. A value of -40 indicates 40% of cells at the beginning of the experiment died by the end of the experiment. A value of -100 means all cells are dead at the end of the experiment.
NCI-60 Human Tumor Cell Lines Screen was performed using the standard one-dose NCI protocol, which is described in more detail at https://dtp.cancer.gov/discovery_development/nci-60/default.htm.
Compounds with GIPRCNT values below 10 were considered active. Activity score was based on GIPRCNT using the following formula: […]
Score is 0 for GIPRCNT values of 100 or above, 50 for GIPRCNT values of 0, and 100 for GIPRCNT values of -100.

Row | Compound | growth
1 | Cc1oc2c(C)c3oc(=O)cc(C)c3cc2c1CCl | 63.4%
2 | Cc1ccc2c(c1)sc(-c1ccc(N(C)C)cc1)[n+]2C | 9.68% (active)
3 | CN(C)CCN(C)CC(C)(C)C(=O)/C=C/c1ccc(Cl)c(Cl)c1 | -96.5% [100 µM] (active)
4 | Cc1ccc(/C=C2\CNC/C(=C\c3ccc(C)cc3)C2=O)cc1 | -47.5% (active)
5 | Cc1cc(C)c([I+]c2c(C)cc(C)cc2C)c(C)c1 | -81.2% (active)
6 | O=[N+]([O-])c1ccc(N2CCN(Cc3ccccc3)CC2)c2c1no[n+]2[O-] | -28.9% (active)
7 | Clc1ccccc1C(c1ccccc1)(c1ccccc1)n1ccnc1 | 33.8%
8 | COc1cc(NCc2ccc3nc(N)nc(N)c3c2C)cc(OC)c1OC (tested in a mixture with another compound) | 33.1%
9 | CC(C)(C)c1ccc(O)c(-c2ccccc2)c1 | 124%
10 | CCCOS(=O)(=O)c1ccccc1 | 101%
11 | CCc1cnc2ccccc2c1/C=C/c1ccc(N(C)C)cc1 | 7.56% (active)
12 | O=C(C[P+](c1ccccc1)(c1ccccc1)c1ccccc1)c1ccccc1 | 98.5%
13 | S=c1[nH]c2cc(Cl)ccc2s1 | 98.8%
14 | Cc1cccc2c(N)c3ccccc3nc12 | -12.1% (active)
15 | CN1CCC(CN2c3ccccc3Sc3ccccc32)C1 (stereo not given) | 88.5%
16 | N#Cc1c2ccccc2nc2ccccc12 | 103%
17 | NNc1ccc(Cl)cc1Cl | 96.6%
18 | O=C(c1ccccc1)N(CCCl)C(=O)N(CCCl)C(=O)c1ccccc1 | 102%
19 | O=C1c2ccccc2Cc2cccc(Cl)c21 | 120%
20 | CC1(C)N=c2cc3c(cc2N1c1ccc(Cl)cc1)=Nc1ccccc1N3c1ccc(Cl)cc1 | 77.9%

Row | Compound | growth
21 | O=C(O)c1ccc2c(c1)C(=O)c1ccccc1C2=O | 102%
22 | COc1cc(/C=C2\SC(=S)N(/C=C/c3nc4ccccc4[nH]c3=O)C2=O)cc(OC)c1OC | 81.9%
23 | C/C(=N\NC(=S)N1CC2CCC(CC2)C1)c1ccccn1 | 11.5%
24 | O=C(c1ccccc1)c1ccc(O)c2ncccc12 | 56.7%
25 | CN(C)c1ccc(/C=C/c2sc3ccc4ccccc4c3[n+]2C)cc1 | -34.8% (active)
26 | O=C(CBr)c1ccc(OC(=O)c2ccccc2)cc1 | 106%
27 | N#CCc1cccc2ccccc12 | 119%
28 | CCOc1cc(F)c([N+](=O)[O-])cc1[N+](=O)[O-] | 37.2%
29 | COC(=O)Nc1nc2ccc(C3(c4ccc(F)cc4)OCCO3)cc2[nH]1 | -53.3% (active)
30 | COC(=O)C(=[N+]=[N-])C(=O)c1ccc([N+](=O)[O-])o1 | 103%
31 | Oc1ccc2c(c1)CCc1ccccc1-2 | 96.6%
32 | CCSc1nc2ccccc2o1 | 111%
33 | CCCCCCCCC(C)C(=O)N1CCCC1C(=O)N1C(CC(=O)CC)CC(C)CC1C(=O)NC(C)C(=O)NC(C)(C)C(=O)NC(C)(C)C(=O)NC(C(=O)NC(C)C(=O)NC(C)(C)C(=O)NC(C)(C)C(=O)NC(C)CN(C)CCO)C(C)CC (stereo not given) (X4-P[X5]A[Aib][Aib]IA[Aib][Aib]-X6; configuration not given here) | -18.8% (active)
34 | CCOc1ccc2c(c1)/C(=C\C=C\C1CC(C)C3CC(OCC)CCC3N1CC)CC(C)N2CC (stereo not given) | -20.6% (active)
35 | NC(=S)Nc1ccc2c(c1)Cc1ccccc1-2 | 110%
36 | Cc1nc([N+](=O)[O-])c(Sc2nncc(-c3ccccc3)n2)n1C | 76.3%
37 | CCOc1ccc(Nc2nc3c(s2)C(=O)c2ccccc2C3=O)cc1 | -80.2% (active)
38 | NC(=S)N/N=C\c1nccc2c(C(F)(F)F)cccc12 | 32.6%
39 | CN(C)CCSC1=Nc2ccc(Cl)cc2C(c2ccccc2Cl)N(C)C1 (stereo not given) | 62.2%
40 | CC(/C=N/NC(N)=S)Cc1ccc(C(C)C)cc1 (stereo not given) | 49.2%
